The text below walks through data of ChEMBL document CHEMBL1961873, “Compounds: GSK PKIS; Assays: Nanosyn kinase panel” (2012).

In experiment [1] the target is Serine/threonine-protein kinase pim-2 (Homo sapiens) (UniProt Q9P1W9). The conditions noted are these: at 1 µM.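 Also: each value is a mean of the inhibition measurements against the kinase.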
The target in experiment [2] is Serine/threonine-protein kinase pim-3 (Homo sapiens) (UniProt Q86V86). The conditions noted are these: at 0.1 µM.
Experiment [3] has the same target. The conditions noted are these: at 1 µM.
Experiment [4] concerns the target T1, MAP kinase-activated protein kinase 5 (Homo sapiens) (UniProt Q8IW41).
T1 sequence (whole entry): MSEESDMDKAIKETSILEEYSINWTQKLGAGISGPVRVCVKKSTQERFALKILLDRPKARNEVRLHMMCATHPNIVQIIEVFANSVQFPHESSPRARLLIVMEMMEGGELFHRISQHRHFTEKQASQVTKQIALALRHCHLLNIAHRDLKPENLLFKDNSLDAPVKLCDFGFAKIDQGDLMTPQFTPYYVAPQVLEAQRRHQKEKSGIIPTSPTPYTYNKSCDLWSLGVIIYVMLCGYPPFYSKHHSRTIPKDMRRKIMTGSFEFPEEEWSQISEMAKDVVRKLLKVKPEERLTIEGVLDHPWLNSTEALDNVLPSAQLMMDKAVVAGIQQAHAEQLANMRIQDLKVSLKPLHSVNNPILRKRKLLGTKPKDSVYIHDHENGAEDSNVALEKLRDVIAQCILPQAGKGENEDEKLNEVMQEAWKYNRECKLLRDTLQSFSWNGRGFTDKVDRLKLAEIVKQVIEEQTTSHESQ
The conditions noted are these: at 0.1 µM.

For experiment [5], the target named is T1, MAP kinase-activated protein kinase 5 (Homo sapiens). The conditions noted are these: at 1 µM.
Experiment [6] has as its target Serine/threonine-protein kinase SIK1 (Homo sapiens) (UniProt P57059). The conditions noted are these: at 0.1 µM.
Experiment [7] has the same target. The conditions noted are these: at 1 µM.
For experiment [8], the target named is Serine/threonine-protein kinase SIK2 (Homo sapiens) (UniProt Q9H0K1). The conditions noted are these: at 0.1 µM.
Experiment [9] has the same target. The conditions noted are these: at 1 µM.
For experiment [10], the target named is T2, Serine/threonine-protein kinase TBK1 (Homo sapiens) (UniProt Q9UHD2).
T2 sequence (whole entry): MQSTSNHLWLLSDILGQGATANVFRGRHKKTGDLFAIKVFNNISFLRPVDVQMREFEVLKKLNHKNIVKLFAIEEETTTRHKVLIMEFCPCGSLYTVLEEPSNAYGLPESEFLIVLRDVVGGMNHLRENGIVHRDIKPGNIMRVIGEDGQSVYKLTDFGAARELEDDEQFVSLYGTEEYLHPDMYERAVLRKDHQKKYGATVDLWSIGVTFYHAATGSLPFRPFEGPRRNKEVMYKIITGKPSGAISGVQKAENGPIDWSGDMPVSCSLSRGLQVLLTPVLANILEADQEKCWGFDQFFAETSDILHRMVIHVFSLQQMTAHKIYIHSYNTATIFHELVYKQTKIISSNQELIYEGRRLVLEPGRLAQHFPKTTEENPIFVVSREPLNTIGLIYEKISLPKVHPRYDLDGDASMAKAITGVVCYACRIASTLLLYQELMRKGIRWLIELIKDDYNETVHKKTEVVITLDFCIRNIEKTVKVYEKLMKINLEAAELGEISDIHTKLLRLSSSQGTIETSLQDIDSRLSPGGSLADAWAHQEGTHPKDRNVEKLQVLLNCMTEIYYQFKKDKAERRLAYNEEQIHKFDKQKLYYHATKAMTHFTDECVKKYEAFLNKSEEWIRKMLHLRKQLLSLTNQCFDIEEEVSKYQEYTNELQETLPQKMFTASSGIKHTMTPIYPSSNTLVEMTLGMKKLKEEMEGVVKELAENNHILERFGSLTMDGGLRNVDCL
The conditions noted are these: at 0.1 µM.

Experiment [11] addresses T2, Serine/threonine-protein kinase TBK1 (Homo sapiens). The conditions noted are these: at 1 µM.
Experiment [12] deals with T3, Testis-specific serine/threonine-protein kinase 1 (Homo sapiens) (UniProt Q9BXA7).
T3 sequence (whole entry): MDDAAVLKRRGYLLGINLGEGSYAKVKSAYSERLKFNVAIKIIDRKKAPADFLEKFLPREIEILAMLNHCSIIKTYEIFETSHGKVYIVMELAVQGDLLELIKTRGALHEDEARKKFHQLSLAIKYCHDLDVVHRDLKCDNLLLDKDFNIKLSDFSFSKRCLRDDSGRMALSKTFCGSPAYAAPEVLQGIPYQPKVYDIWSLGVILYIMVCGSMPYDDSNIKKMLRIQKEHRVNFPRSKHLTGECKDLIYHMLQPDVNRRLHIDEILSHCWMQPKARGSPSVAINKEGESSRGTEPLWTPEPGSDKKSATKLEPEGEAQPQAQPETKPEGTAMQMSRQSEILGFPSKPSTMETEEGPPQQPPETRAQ
The conditions noted are these: at 0.1 µM.

Experiment [13] has as its target T3, Testis-specific serine/threonine-protein kinase 1 (Homo sapiens). The conditions noted are these: at 1 µM.
In experiment [14] the target is T4, Testis-specific serine/threonine-protein kinase 2 (Homo sapiens) (UniProt Q96PF2).
T4 sequence (whole entry): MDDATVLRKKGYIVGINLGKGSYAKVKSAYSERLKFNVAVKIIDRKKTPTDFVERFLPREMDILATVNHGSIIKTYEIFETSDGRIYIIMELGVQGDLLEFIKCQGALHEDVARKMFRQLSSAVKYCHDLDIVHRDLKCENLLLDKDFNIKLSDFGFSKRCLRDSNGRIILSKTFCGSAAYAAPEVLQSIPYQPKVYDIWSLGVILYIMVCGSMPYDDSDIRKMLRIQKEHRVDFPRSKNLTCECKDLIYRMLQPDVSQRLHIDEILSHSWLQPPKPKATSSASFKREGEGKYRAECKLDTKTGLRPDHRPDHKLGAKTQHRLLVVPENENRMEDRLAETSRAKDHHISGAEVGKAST
The conditions noted are these: at 0.1 µM.

For experiment [15], the target named is T4, Testis-specific serine/threonine-protein kinase 2 (Homo sapiens). The conditions noted are these: at 1 µM.
Experiment [16] concerns the target Casein kinase I isoform alpha (Homo sapiens) (UniProt P48729). The conditions noted are these: at 0.1 µM.
Experiment [17] has the same target. The conditions noted are these: at 1 µM.
Experiment [18] has as its target Casein kinase I isoform gamma-1 (Homo sapiens) (UniProt Q9HCP0). The conditions noted are these: at 0.1 µM.
Experiment [19] shares this target. The conditions noted are these: at 1 µM.
The target in experiment [20] is Casein kinase I isoform gamma-2 (Homo sapiens) (UniProt P78368). The conditions noted are these: at 0.1 µM.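 Also: values are mean inhibition figures reported as part of the GSK PKIS dataset.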
Casein kinase I isoform gamma-2 (Homo sapiens), sequence (P78368 whole entry, looked up, canonical isoform): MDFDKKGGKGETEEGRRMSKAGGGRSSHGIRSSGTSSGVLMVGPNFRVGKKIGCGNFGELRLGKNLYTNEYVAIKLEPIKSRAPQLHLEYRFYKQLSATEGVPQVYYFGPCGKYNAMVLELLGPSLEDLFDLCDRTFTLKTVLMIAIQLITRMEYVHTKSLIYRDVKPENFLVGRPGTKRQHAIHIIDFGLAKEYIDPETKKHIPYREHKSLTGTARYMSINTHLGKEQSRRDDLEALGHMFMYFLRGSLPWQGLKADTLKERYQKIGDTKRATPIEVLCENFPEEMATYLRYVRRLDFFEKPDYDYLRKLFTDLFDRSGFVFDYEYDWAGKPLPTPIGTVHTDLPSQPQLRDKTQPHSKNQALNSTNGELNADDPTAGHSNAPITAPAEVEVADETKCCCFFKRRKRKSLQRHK

Serine/threonine-protein kinase SIK2 (Homo sapiens), sequence (Q9H0K1 whole entry, looked up): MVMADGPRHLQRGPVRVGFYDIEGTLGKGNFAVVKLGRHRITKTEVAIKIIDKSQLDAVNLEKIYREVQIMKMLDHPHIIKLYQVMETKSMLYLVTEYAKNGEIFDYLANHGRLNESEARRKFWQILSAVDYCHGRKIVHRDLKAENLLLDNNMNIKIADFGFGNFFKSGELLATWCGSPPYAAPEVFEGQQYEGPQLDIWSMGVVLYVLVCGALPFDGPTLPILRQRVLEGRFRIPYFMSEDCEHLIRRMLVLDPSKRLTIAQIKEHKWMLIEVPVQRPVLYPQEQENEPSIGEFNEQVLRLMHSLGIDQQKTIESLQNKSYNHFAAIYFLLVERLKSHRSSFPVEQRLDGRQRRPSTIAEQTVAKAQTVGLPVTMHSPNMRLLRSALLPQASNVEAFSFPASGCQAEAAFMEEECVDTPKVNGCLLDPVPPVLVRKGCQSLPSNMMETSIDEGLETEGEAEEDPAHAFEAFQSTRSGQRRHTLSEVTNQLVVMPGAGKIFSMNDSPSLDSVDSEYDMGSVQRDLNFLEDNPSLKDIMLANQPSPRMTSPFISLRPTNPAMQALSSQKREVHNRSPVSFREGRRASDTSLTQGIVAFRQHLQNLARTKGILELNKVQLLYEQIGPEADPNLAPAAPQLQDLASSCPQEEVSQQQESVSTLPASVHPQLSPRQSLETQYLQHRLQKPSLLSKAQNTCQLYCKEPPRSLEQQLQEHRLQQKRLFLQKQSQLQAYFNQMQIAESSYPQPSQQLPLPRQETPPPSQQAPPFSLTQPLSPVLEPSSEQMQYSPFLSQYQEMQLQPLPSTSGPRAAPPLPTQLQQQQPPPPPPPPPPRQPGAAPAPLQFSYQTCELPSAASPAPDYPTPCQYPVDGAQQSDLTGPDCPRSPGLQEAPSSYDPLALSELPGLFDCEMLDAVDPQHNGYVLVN
Serine/threonine-protein kinase SIK1 (Homo sapiens), sequence (P57059 whole entry): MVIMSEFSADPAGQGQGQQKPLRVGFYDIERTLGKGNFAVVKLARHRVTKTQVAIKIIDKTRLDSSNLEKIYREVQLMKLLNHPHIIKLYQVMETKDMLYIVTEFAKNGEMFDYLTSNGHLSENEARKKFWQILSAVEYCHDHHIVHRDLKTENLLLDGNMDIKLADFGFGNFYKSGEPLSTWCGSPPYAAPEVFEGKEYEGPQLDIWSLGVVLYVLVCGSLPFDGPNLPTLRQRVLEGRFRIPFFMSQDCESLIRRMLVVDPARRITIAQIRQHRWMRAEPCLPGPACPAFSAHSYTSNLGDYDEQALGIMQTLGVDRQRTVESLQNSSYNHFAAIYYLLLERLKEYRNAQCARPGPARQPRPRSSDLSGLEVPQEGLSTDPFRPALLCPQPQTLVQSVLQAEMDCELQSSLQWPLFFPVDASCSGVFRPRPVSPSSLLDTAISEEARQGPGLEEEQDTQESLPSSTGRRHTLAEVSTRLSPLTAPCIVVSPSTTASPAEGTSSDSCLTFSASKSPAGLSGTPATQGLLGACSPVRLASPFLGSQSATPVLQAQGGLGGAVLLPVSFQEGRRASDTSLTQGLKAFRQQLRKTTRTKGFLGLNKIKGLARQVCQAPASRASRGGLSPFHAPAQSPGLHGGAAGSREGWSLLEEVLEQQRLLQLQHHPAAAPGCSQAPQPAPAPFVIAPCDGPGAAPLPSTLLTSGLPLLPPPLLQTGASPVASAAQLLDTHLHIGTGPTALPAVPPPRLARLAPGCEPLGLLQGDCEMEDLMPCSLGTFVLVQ
Casein kinase I isoform gamma-1 (Homo sapiens), sequence (Q9HCP0 whole entry, looked up, canonical isoform): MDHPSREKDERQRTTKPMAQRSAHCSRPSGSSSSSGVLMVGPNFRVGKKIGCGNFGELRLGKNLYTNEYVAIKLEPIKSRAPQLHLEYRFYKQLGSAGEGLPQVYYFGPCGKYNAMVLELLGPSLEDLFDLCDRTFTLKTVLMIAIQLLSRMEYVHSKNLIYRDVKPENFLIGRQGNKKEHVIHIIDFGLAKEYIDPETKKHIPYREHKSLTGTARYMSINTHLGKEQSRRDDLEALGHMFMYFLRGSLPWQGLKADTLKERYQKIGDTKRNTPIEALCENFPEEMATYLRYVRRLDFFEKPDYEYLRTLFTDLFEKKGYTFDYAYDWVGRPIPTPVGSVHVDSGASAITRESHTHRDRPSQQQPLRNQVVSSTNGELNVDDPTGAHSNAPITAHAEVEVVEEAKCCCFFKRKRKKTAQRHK
Serine/threonine-protein kinase pim-2 (Homo sapiens), sequence (Q9P1W9 whole entry, looked up): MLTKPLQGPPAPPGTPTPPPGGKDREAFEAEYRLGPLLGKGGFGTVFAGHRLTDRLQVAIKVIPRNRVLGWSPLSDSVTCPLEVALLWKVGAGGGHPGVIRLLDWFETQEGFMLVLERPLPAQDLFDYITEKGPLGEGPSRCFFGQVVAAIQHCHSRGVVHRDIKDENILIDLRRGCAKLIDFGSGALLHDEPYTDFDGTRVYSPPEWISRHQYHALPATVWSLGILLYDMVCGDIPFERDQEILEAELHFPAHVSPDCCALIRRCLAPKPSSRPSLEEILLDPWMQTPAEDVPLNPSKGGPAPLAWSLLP
Casein kinase I isoform alpha (Homo sapiens), sequence (P48729 2-337 limits assumed): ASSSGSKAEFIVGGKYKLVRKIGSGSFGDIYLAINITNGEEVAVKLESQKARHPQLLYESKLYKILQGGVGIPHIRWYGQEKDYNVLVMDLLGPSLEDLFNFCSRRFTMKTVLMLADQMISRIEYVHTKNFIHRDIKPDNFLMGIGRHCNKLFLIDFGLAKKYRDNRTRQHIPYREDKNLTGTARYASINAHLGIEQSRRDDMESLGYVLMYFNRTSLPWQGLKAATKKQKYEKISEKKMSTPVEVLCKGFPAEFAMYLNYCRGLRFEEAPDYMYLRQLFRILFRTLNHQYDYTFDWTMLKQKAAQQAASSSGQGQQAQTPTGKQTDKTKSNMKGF

On to `N#Cc1ccc(Oc2nccc(-c3c(-c4ccc(F)cc4)ncn3C3CCNCC3)n2)cc1`, for which the inhibition (as a rule, the relative decrease from the control value, in per cent) in [1] was found to be 0.58%; in [2], 0.29%; in experiment [3], 0.8%; in experiment [4], 1.34%; in [5], 1.48%; in [6], 5.1%. Moreover, the inhibition in experiment [7] came to 7.69%; in experiment [8], 2.82%; in experiment [9], 9.93%; in [10], 1.69%; in experiment [11] it was 3.03%; in experiment [12], 3.77%. Also, the inhibition in experiment [13] worked out at 4.18%; in [14], 1.71%; in experiment [15] it was 4.59%; in [16], 4.15%; in [17] it was 10.1%; in [18], 3.79%. Further, the inhibition came to 5.9% in experiment [19] and 3.52% in experiment [20].
For `NS(=O)(=O)c1ccc(N/N=C2\C(=O)Nc3ccc(C(=O)NCCCn4ccnc4)cc32)cc1`, the inhibition in experiment [1] stood at 7.42%; in [2] it was 3.06%; in experiment [3], 18.9%; in [4], 1.4%; in [5], 4.54%; in experiment [6], 7.49%. The inhibition in experiment [7] came out at 13.9%; in experiment [8] it was 9.61%; in [9], 12.7%; in experiment [10], 3.93%; in [11], 30.4%; in experiment [12], 7.1%. Besides, the inhibition in experiment [13] was 13.3%; in experiment [14] it was 4.07%; in experiment [15] it was 6.71%; in experiment [16], 3.95%; in [17], 6.05%; in [18], 5.08%. The inhibition in [19] was determined as 10.8%; in experiment [20], 4.43%.
`O=C1NC(=O)C(c2cccc(Cl)c2)=C1Nc1ccc(Cl)c(C(=O)O)c1`: the inhibition in experiment [1] was -0.53%; in experiment [2], 0.54%; in [3] it was 0.43%; in experiment [4] it was 1.73%; in experiment [5], 2.67%; in [6] it was 4.05%. Further, the inhibition in experiment [7] is 5.1%; in [8], 10.7%; in experiment [9] it was 4.62%; in experiment [10], 2.24%; in experiment [11], 5.8%; in experiment [12], 4.88%. The inhibition in [13] stood at 4.16%; in [14], 3.03%; in experiment [15], 4.21%; in experiment [16], 1.07%; in experiment [17], 2.57%; in experiment [18], 2.32%. The figures for the inhibition in experiment [19] and in experiment [20] were 1.79% and 2.25%, respectively.
Consider `CN1CCN(CCCNc2nc3ccc(Oc4ccc(NC(=O)Nc5cc(C(F)(F)F)ccc5F)cc4)cc3[nH]2)CC1`, for which the inhibition is -1.74% in experiment [1]; 1.11% in [2]; -0.28% in [3]; -0.1% in experiment [4]; -1.41% in [5]; 0.75% in experiment [6]. Further, the inhibition in experiment [7] is 3.99%; in experiment [8] it was -2.3%; in experiment [9] it was 0.76%; in experiment [10], 1.88%; in experiment [11] it was 3.78%; in experiment [12], 0.87%. The inhibition is -0.16% in experiment [13]; -0.81% in experiment [14]; -1.46% in experiment [15]; 1.84% in experiment [16]; 0.56% in experiment [17]; -1.36% in experiment [18]. For the same molecule, the inhibition in experiment [19] was -3.19%; in experiment [20], -4.72%.
With `O=C(Nc1n[nH]c2nc(-c3ccc(O)cc3)c(Br)cc12)C1CC1`, the inhibition came out at 75.2% in [1]; 31.9% in experiment [2]; 73.9% in experiment [3]; 2.42% in experiment [4]; 3.04% in experiment [5]; 6.92% in [6]. In addition, the inhibition in experiment [7] was found to be 17.1%; in experiment [8] it was 14.2%; in [9], 19.9%; in experiment [10], 4.12%; in experiment [11], 22.6%; in experiment [12] it was 5.99%. In addition, the inhibition in experiment [13] was determined as 5.96%; in [14], 3.73%; in [15] it was 4.53%; in experiment [16] it was 4.72%; in experiment [17] it was 5.83%; in experiment [18] it was 4.64%. In addition, the results for the inhibition in [19] and in [20] were 5.67% and 4.14%, respectively.
In the case of `NC(=O)Cc1ccccc1Oc1nccc(-c2c(-c3ccc(F)cc3)ncn2C2CCNCC2)n1`, the inhibition in experiment [1] was 0.59%; in experiment [2], -1.38%; in experiment [3] it was 0.63%; in experiment [4], 0.43%; in experiment [5], -0.72%; in experiment [6] it was 3.93%. The inhibition in experiment [7] is 4.7%; in experiment [8], 3.81%; in [9], -3.54%; in experiment [10], 5.2%; in experiment [11] it was 4.55%; in [12], 2.65%. In addition, the inhibition was 1.8% in [13]; 1.16% in experiment [14]; -0.31% in experiment [15]; 9.09% in [16]; 12.9% in [17]; 4.95% in [18]. Further, the results for the inhibition in [19] and in experiment [20] were 10.3% and 3.59%, respectively.
Consider `CCc1ccc(Oc2nccc(-c3c(-c4ccc(F)cc4)ncn3C3CCNCC3)n2)cc1`, for which the inhibition amounted to 0.04% in experiment [1]; 1.11% in experiment [2]; 3.63% in [3]; 1.38% in [4]; 2% in experiment [5]; 5.66% in experiment [6]. For the same molecule, the inhibition was determined as 14.7% in experiment [7]; 3.65% in experiment [8]; 19.4% in [9]; 4.53% in [10]; 4.95% in experiment [11]; 3.27% in experiment [12]. The inhibition in experiment [13] was determined as 5.22%; in experiment [14] it was 1.61%; in experiment [15] it was 2.6%; in experiment [16], 6.84%; in experiment [17] it was 36.5%; in [18] it was 3.65%. Further, the figures for the inhibition in experiment [19] and in [20] were 14.8% and 3.26%, respectively.
With `CN(c1ccc(NC(=O)Nc2c(Cl)cccc2Cl)cc1)c1ccnc(Nc2cccc(CS(C)(=O)=O)c2)n1`, the inhibition in experiment [1] was 0.1%; in experiment [2], 1.1%; in [3], 3.85%; in experiment [4] it was 1.58%; in [5] it was 1.46%; in [6], 5.71%. Also, the inhibition in [7] amounted to 13.3%; in [8], 9.6%; in experiment [9] it was 10.2%; in experiment [10] it was 3.74%; in experiment [11], 8.89%; in experiment [12], 1.9%. Also, the inhibition in experiment [13] was determined as 3.33%; in [14], 0.55%; in experiment [15], 1.93%; in experiment [16] it was 1.15%; in experiment [17], 1.15%; in [18] it was 0.39%. Also, the inhibition in experiment [19] came out at 1.32%; in [20] it was 1.06%.
